From PubChem BioAssay (NCI)
This is part of a sample that, as a whole, favours compounds with a hit. Of some 83,000 tested, about 20% had one in any assay.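 Testing used 96-well plates and a 48-hour single-concentration exposure. Example: -40 means 40% of the starting cells died.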 Values without a mark were called inactive. Active and inactive are the calls of the source. The calls were made as follows: active = growth percent below 10; inactive = the rest.

How the values were obtained:
Experiment in all cases: NCI-60 one-dose screen, 48 h (100 = growth as untreated, 0 = no growth, -100 = all killed)
DU-145 prostate = details: 10 µM unless noted
K-562 leukemia = details: 10 µM unless noted
MALME-3M melanoma = details: 10 µM unless noted
MDA-MB-231 breast = details: 10 µM unless noted
RXF 393 renal = details: 10 µM unless noted
SF-268 CNS = details: 10 µM unless noted
SF-295 CNS = details: 10 µM unless noted
SF-539 CNS = details: 10 µM unless noted
UACC-257 melanoma = details: 10 µM unless noted
M14 melanoma = details: 10 µM unless noted
HCT-15 colon = details: 10 µM unless noted
HT29 colon = details: 10 µM unless noted
SNB-19 CNS = details: 10 µM unless noted
U251 CNS = details: 10 µM unless noted
PC-3 prostate = details: 10 µM unless noted
SK-MEL-5 melanoma = details: 10 µM unless noted
UACC-62 melanoma = details: 10 µM unless noted
LOX IMVI melanoma = details: 10 µM
SK-MEL-28 melanoma = details: 10 µM unless noted
SNB-75 CNS = details: 10 µM unless noted

| SMILES | growth (DU-145 prostate) | growth (K-562 leukemia) | growth (MALME-3M melanoma) | growth (MDA-MB-231 breast) | growth (RXF 393 renal) | growth (SF-268 CNS) | growth (SF-295 CNS) | growth (SF-539 CNS) | growth (UACC-257 melanoma) | growth (M14 melanoma) | growth (HCT-15 colon) | growth (HT29 colon) | growth (SNB-19 CNS) | growth (U251 CNS) | growth (PC-3 prostate) | growth (SK-MEL-5 melanoma) | growth (UACC-62 melanoma) | growth (LOX IMVI melanoma) | growth (SK-MEL-28 melanoma) | growth (SNB-75 CNS) |
| --- | --- | --- | --- | --- | --- | --- | --- | --- | --- | --- | --- | --- | --- | --- | --- | --- | --- | --- | --- | --- |
| O=[N+]([O-])c1ccc(C(Br)c2ccc([N+](=O)[O-])cc2)cc1 | 111% | 25.4% | 101% | 93.8% | 117% | 84.8% | 80.6% | 110% | 98.1% | 22.6% | 57.8% | 72.7% | 106% | 88.6% | 61.8% | 68.1% | 79.5% | -40.1% (active) | 105% | – |
| CCNc1nnnn1CC | 109% | 109% | 116% | 103% | 106% | 106% | 103% | 103% | 116% | 104% | 99.7% | 109% | – | 106% | 97.3% | 101% | 106% | 98.7% | 113% | 90.4% |
| CCCCCC/C=C1\CCC(CN2CCCC2)C1=O (stereo not given) | 107% | 57.3% | 119% | 102% | 95.6% | 102% | 111% | 114% | 92.1% | 93.3% | 77.1% | 120% | 92.6% | – | 89.7% | 96.9% | 99.2% | 59.8% | 114% | 90.9% |
| Cc1cc(Br)c2nsnc2c1[N+](=O)[O-] | 18.9% | 22.7% | 82.4% | 30% | 48.2% | 32.3% | 33.8% | 9.73% (active) | 66.9% | 3.57% (active) | 27.4% | – | 52.9% | 36.9% | 49% | 54.1% | 56.5% | 8.37% (active) | 63.3% | 50.1% |
| CC(C)(C)c1ccc(O)c(-c2ccccc2)c1 | 115% | 105% | 130% | 120% | 112% | 105% | 126% | 108% | 90.1% | 121% | 102% | 107% | 121% | 96.3% | 95.2% | 116% | 103% | 103% | 119% | – |
| COc1cccc2c1C(=O)c1c(O)c3c(c(O)c1C2=O)C[C@@](O)(C(=O)CO)C[C@@H]3OC1CC(OC(C)=O)C(OC(C)=O)C(C)O1 (stereo not given in full) | -50.9% (active) | -34.2% (active) | -83% (active) | 9.19% (active) | -31.3% (active) | -22.3% (active) | -30.2% (active) | -34.4% (active) | -27.7% (active) | -12.5% (active) | – | -59% (active) | -8.8% (active) | -42.9% (active) | 5.51% (active) | -100% (active) | -87.8% (active) | -75.4% (active) | -8.16% (active) | -30.9% (active) |
| CCOC(=O)c1c(C)[nH]c2ccc(O)cc12 | 106% | 101% | 103% | 96.7% | 109% | 97.7% | 111% | 98.1% | 92.9% | 101% | 109% | 96.3% | 101% | 97.3% | 93.2% | 101% | – | 97.1% | 120% | 100% |
| Cc1ccc2cccc(OC(=O)Nc3cccc(C(F)(F)F)c3)c2n1 | 71.1% | 33.5% | 82% | 86.6% | 95.6% | 95% | 6.24% (active) | 96.4% | 87.3% | 85.5% | 50.9% | 56.2% | 72.1% | – | – | 86.4% | 60.8% | – | 84.6% | 87.5% |
| O=C(Nc1ccc(Cl)c(Cl)c1)OCc1ccco1 | 54.8% | 15.8% | 68.6% | 52.2% | 56% | 47.8% | 31.6% | 41.8% | 62.6% | 44.9% | 29.7% | 34% | 63.3% | 43.1% | 54.1% | 30.6% | 25.5% | – | 74.1% | 8.5% (active) |
| O=C(CCl)N(c1ccccc1)c1ccccc1 | 110% | 105% | 98.6% | 114% | 104% | 105% | 103% | 108% | 94.1% | 95.9% | 105% | 114% | – | 98.1% | 91.4% | 99.8% | 95.6% | -36% (active) | 110% | 105% |
| C(=N\Nc1ccc2ccccc2n1)/c1ccccn1 | 22.7% | 15.4% | -23.6% (active) | 30.5% | 16.7% | 16.7% | 14.7% | -14.2% (active) | -3.38% (active) | -8.17% (active) | 28.5% | 32.1% | 21.3% | 10.1% | 45.1% | -10.8% (active) | -14.4% (active) | 15.1% | 32.9% | – |
| O=C(c1ccccc1)C(O)C(Br)(CBr)c1ccccc1 (stereo not given) | 87.1% | 50.8% | 99.9% | 91.6% | 105% | 98.8% | 103% | 107% | 72.5% | 82.6% | 86.5% | – | 90.5% | 81.7% | 70.2% | 85.6% | 65.3% | 46.6% | 101% | 99.5% |
| O=C1C(=O)c2cc([N+](=O)[O-])ccc2-c2ccccc21 | -99.2% (active) | -9.39% (active) | -82.7% (active) | -50.6% (active) | -97.2% (active) | -84.4% (active) | -82.2% (active) | -93% (active) | -94.5% (active) | -90.2% (active) | -53.7% (active) | -79.4% (active) | -93.8% (active) | -81.5% (active) | – | -99.6% (active) | -94.2% (active) | -88.4% (active) | -97% (active) | -98.2% (active) |
| CCN(CC)CCNC(Cc1ccccc1)c1ccc(OCc2ccccc2)cc1 (stereo not given) | 98.5% | 14.9% | 88.6% | 50% | 63.4% | 84.5% | 74.5% | 57% | -40.7% (active) | -29.6% (active) | 30.4% | 15.4% | 89.3% | – | 56.8% | 72.8% | -50.8% (active) | 58.6% | 62.5% | 71.4% |
| Cc1cc(C(=O)c2ccc(Cl)cc2)ccc1O | 98.2% | 112% | 112% | 94.3% | 75.7% | 92.5% | 90.3% | 93% | 115% | 89.2% | 112% | 99.1% | 116% | 101% | – | 95.3% | 89.8% | 99.3% | 105% | 96% |
| O=[N+]([O-])c1ccc(Oc2ccccc2Cl)c([N+](=O)[O-])c1 | 89% | 17.4% | 85.5% | 75.5% | 86.7% | 84.9% | 102% | 94.6% | 89.8% | 86.2% | 77% | 90.2% | 95.7% | 88.4% | 97.1% | 95.1% | – | 44.2% | 103% | 83.2% |
| NC(=S)N/N=C/c1ncccc1O | 12.7% | 24% | 54% | 34.8% | 9.63% (active) | 14.9% | 21.5% | -7.14% (active) | 18.9% | -56.2% (active) | 33.7% | 28.5% | 29.1% | 25.4% | 37% | – | 18.3% | 10.5% | – | 26.7% |
